Data reported in PubChem BioAssay AID977606 (Broad Institute, 2014).
Hit rate of the full screen: of about 1,500 compounds, about 430 (29%) were called active. The list is a sample of the results. Measured potencies and affinities stand elsewhere. A number with no mark means an inactive call. The rule behind the calls is not given here.

Assay: glucose-independent GLuc insulin release activation – cell-based, INS-1E, Gaussia luciferase, luminescence, cherry-pick, counter-screen for glucose-dependent insulin secretion activators, dose response (AID 977606);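 note: 0% = median of neutral control wells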
Details: INS-1E Gaussia luciferase insulin secretion, no glucose, 100% = twice neutral-control luminescence; series mostly up to 35 µM; activation: at the top concentration

SMILES	activation
CCc1onc(C)c1C(=O)Nc1ccc(N2CCOCC2)cc1	21.2%
CS(=O)(=O)N1CCN(c2ccccc2NC(=O)c2ccco2)CC1	21.4%
O=C(Nc1cccnc1Cl)C1=NN(c2ccccc2)C(=O)CC1	-2.54%
C[C@@H]1CN([C@H](C)CO)C(=O)c2cc(C3=CCCCC3)cnc2O[C@H]1CN(C)C(=O)CN1CCOCC1	33.7%
CCNc1nc(NCC)nc(N(C)/N=C/c2ccco2)n1	7.09%
COc1cc(NC(=O)c2c(-c3ccccc3Cl)noc2C)c2ncccc2c1	-11.6%
CCc1ccc(N(C2C=CS(=O)(=O)C2)S(=O)(=O)c2ccccc2)cc1 (stereo unspecified)	7.78%
COc1ccc(CC(=O)c2ccc(OC)c(OC)c2)cc1	-6.86%
COc1ccc(CCNC(=O)Cc2ccc3c(c2)OCO3)cc1OC	-14.8%
COc1ccc(C(=O)NCC(=O)OCC(=O)NC2CCCCCC2)cc1OC	-8.94%
COC(=O)C1C(=O)NC(SC)=C(C#N)C1c1ccccc1 (stereo unspecified)	-94.9%
COc1cccc(CNC(=O)N[C@@H](CC(C)C)C(=O)O)c1	4.45%
COc1ccc(C2N(c3ccccc3)C(=O)C2(F)F)cc1OC (stereo unspecified)	1.38%
COC(=O)C1=C(C)NC(=S)NC1c1cccc(OC)c1 (stereo unspecified)	4.93%
Cc1cccc(C2N=C(N)Nc3nc4ccccc4n32)c1 (stereo unspecified)	16.5%
CCOc1ccc(C(=O)NCC(=O)Nc2cc(C)ccn2)cc1OCC	-0.143%
CCCN(Cc1nnc(-c2ccccc2Cl)o1)C(=O)c1cc2ccccc2o1	-3.92%
c1ccc2nc3c(nc2c1)c1ccccc1n3CCN1CCOCC1	5.65%
COc1ccc(CCN(C)C(=O)C(CCSC)NC(=O)c2ccco2)cc1OC (stereo unspecified)	2.04%

SMILES	activation
CC(=O)Nc1ccc(S(=O)(=O)Nc2ccc3c(c2)n(C)c(=O)n3C)c(C)c1	3.77%
COc1nc(N2CCOCC2)nc(-n2cccc2)n1	-0.551%
COc1ccc(S(=O)(=O)N(C)c2ccc(C(=O)NCC3CCCO3)cc2)cc1OC (stereo unspecified)	6.43%
COc1ccc(-c2nc(CCNC(=O)c3ccco3)cs2)cc1OC	-0.006%
COc1ccc(-c2c(NC(=O)c3ccco3)oc3ccc(Cl)cc3c2=O)cc1	-3.48%
Cc1ccnc(NC(=O)CNC(=O)c2ccco2)c1	-10.1%
CCOc1cc(NC(=O)c2ccco2)c(OCC)cc1NC(=O)c1cc(OC)c(OC)c(OC)c1	-13.1%
Cc1ccc(C2(C)NC(=O)N(CC(=O)Nc3ccc(-c4nc5ccc(C)cc5s4)cc3)C2=O)cc1 (stereo unspecified)	-15.2%
CCC(=O)Nc1cc2nn(-c3ccc(OC)cc3)nc2cc1C	-3.71%
COc1ccc(S(=O)(=O)N2CCCCC2)cc1NC(=O)C1CC1C (stereo unspecified)	26.7%
CC(Oc1ccc2c3c(c(=O)oc2c1)CCCC3)C(=O)NCc1cccnc1 (stereo unspecified)	-13%
Cc1ccc(Nc2ncnc3sccc23)c(C)c1	-5.06%
O=C(CN1C(=O)NC(Cc2c[nH]c3ccccc23)C1=O)NCCc1ccccc1 (stereo unspecified)	0.275%
O=C(Nc1ccc(NC(=O)c2cccs2)cc1)c1ccc(Br)o1	-6.3%
O=C(Nc1nnc(CCS(=O)(=O)c2ccc3ccccc3c2)s1)c1cccs1	1.61%
CS(=O)(=O)N1CCCCC1c1cc(C(=O)Nc2cccc(C#N)c2)no1 (stereo unspecified)	3.77%
CN(c1ccc(F)cc1)S(=O)(=O)c1ccc(Cl)c(C(=O)NCC2CCCO2)c1 (stereo unspecified)	-1.9%
COc1cc(Cl)c(C)cc1NC(=O)c1ccccc1NC(=O)CN1CCN(C(C)=O)CC1	-5.13%
Cc1cc(C)nc(NC(=O)c2ccc(Cl)cc2Cl)n1	-13.6%

SMILES	activation
O=C(CNC(=O)c1ccco1)N/N=C/c1ccc(C(=O)O)cc1	13.5%
COCCN(CCOC)Cc1cc(=O)oc2cc(C)c(C)cc12	19.4%
COc1cccc2cc(-c3cc(=O)oc4cc(C)c(O)cc34)oc12	-14.2%
Cc1c(OCC(=O)NCc2ccccn2)ccc2c3c(c(=O)oc12)CCCC3	-14.3% [at 11 µM]
Cc1sc2ncn(CC(=O)NCc3ccccc3)c(=O)c2c1C	3.79%
O=C1NC(=O)C2(CCCCC2C2CCCCC2)N1 (stereo unspecified)	-0.57%
COc1ccccc1CNC(=O)CCS(=O)(=O)Cc1ccc(C)cc1	7.48%
Cc1cc(C)c(CSc2nnnn2-c2ccc(C(=O)O)cc2)c(C)c1	-5.78%
CC(C)c1cc(C(C)C)n2nc(N)nc2n1	-3.96%
CN1CCSc2ccc(C(=O)Nc3cccc(F)c3)cc21	-8.84%
CC(=O)c1ccc(OCC(=O)N(C2CCCCC2)C2CCS(=O)(=O)C2)cc1 (stereo unspecified)	4.75%
Cc1ccc(C(=O)N2CCN3C(=O)c4ccccc4C23c2ccccc2)cc1 (stereo unspecified)	1.92%
COc1cc2cnc(-c3cccnc3)cc2cc1OC	-6.43%
Cc1ccc(S(=O)(=O)NCc2csc(-c3cccs3)n2)cc1	13.5%
COc1cc2[nH]c(-c3ccc(C)cc3)cc(=O)c2cc1OC	-15.4%
O=C(Cn1[nH]c(=O)c2ccccc2c1=O)OCC(=O)c1ccc(F)cc1	-5.33%
CCN(Cc1ccccc1)S(=O)(=O)c1ccccc1Br	-6.72%
C=CCN(CC=C)S(=O)(=O)c1ccc(C(=O)Nc2sc3c(c2C(N)=O)CCCCC3)cc1	23.2%
